PubChem BioAssay AID1779 (Sanford-Burnham Center for Chemical Genomics, 2009)
The campaign covered roughly 290,000 compounds. About 160 (0.055%) were called active. The sample holds actives, similar compounds and a random draw of the others, so the mix is not that of the screen. A number with no mark means an inactive call. Cut-off read from the data, not from the text of the source: active = inhibition above about 50%; inactive = the rest.

What follows are compounds tested against Tyrosine-protein phosphatase non-receptor type 22 (Homo sapiens) (UniProt Q9Y2R2) (assay: PTPN22 lymphoid phosphatase activity blockers – biochemical, fluorescence intensity, uHTS (AID 1779;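 note: plate controls were vehicle with enzyme for no effect and no enzyme for full effect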)). Conditions: recombinant LYP phosphatase, at 11.5 µM, stronger effect = higher value.
Tyrosine-protein phosphatase non-receptor type 22 (Homo sapiens), sequence (Q9Y2R2 whole entry, looked up): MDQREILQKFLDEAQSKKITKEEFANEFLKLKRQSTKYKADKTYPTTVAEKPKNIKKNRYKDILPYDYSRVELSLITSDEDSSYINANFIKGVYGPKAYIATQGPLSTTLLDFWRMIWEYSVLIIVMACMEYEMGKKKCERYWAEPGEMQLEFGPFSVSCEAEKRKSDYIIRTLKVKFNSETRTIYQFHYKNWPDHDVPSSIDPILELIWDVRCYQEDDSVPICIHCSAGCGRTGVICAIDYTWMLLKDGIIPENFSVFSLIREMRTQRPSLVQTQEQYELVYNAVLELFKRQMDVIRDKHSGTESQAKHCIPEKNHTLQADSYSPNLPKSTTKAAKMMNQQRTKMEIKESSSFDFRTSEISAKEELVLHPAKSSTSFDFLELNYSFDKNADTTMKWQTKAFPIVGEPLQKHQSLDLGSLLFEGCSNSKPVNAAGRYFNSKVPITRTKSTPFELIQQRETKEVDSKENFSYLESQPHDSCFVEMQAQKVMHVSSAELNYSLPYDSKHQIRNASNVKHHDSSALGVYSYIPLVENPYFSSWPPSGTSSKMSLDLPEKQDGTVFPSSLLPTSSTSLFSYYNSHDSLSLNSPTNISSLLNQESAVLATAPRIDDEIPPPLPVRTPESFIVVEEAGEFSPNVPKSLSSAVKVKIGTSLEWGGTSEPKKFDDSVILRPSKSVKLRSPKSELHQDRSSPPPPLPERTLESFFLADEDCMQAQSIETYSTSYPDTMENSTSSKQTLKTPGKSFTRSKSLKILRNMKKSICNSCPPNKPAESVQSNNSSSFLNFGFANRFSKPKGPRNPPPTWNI

In order of falling inhibition:
1. COc1cc(/C=C2/NC(=O)NC2=O)cc(Br)c1OCc1ccc(C(=O)O)cc1  26.8%
2. COc1cccc(NS(=O)(=O)c2ccc3c(c2)C2C=CCC2C(c2ccc(C(=O)O)cc2)N3)c1 (configuration not stated)  16.1%
3. Nc1ccc2nc3c(=O)n(C4CCCCC4)c(=O)[nH]c3nc2c1  4.7%
4. COc1ccc(NS(=O)(=O)c2ccc3c(c2)[C@H]2C=CC[C@H]2[C@@H](c2ccc(C(=O)O)cc2)N3)cc1  4.5%
5. COc1cc(/C=C2/NC(=O)NC2=O)cc(Br)c1OCc1cccc(C(=O)O)c1  4.5%
6. Cc1ccc(-n2ccc(=O)c(C(=O)Nc3ccc(S(=O)(=O)Nc4onc(C)c4C)cc3)n2)cc1  2.8%
7. O=C(COC(=O)c1cc(-c2cccs2)nn1-c1ccccc1)Nc1ccc(Cl)c([N+](=O)[O-])c1  2%
8. OC(COC(c1ccccc1)c1ccccc1)CN1CCOCC1 (configuration not stated)  1.2%
9. COc1cc2c(C#N)c(N3CCCCC3)nc(N)c2c(N)n1  -1.1%
10. COc1cc2c(C#N)c(N3CCCC3)nc(N)c2c(N)n1  -2.4%
11. COc1cc(CC(NC(C)=O)C(=O)NC2CCN(c3nc(C)cc(C)c3C#N)CC2)cc(OC)c1 (configuration not stated)  -2.6%
12. COC(=O)C1CCN(c2ccc([N+](=O)[O-])cc2)CC1  -2.8%
13. CC1(C)CCC(=O)N(c2ccccc2)C1=O  -3%
14. CCc1nc2cc(Cl)c(Cl)cc2[nH]1  -3%
15. CC(=O)c1ccc(N2C(=O)[C@@H]3C(CCC(N)=O)NC4(C(=O)Nc5c4ccc(Cl)c5C)[C@@H]3C2=O)cc1 (some centres not stated)  -3.9%
16. C=C(C)Cn1c(SCC(=O)O)nc2c1c(=O)[nH]c(=O)n2C  -3.9%
17. CC(=O)Nn1c(COc2ccccc2C)nc2ccccc2c1=O  -4.5%
18. O=C(Cc1ccc(Cl)cc1Cl)NC1CCCCCC1  -4.7%
19. Cc1ccc(CN(CC(=O)NC(C)(C)C)C(=O)CNC(=O)c2cccs2)cc1  -5.3%
20. CCCc1nc2ccc([N+](=O)[O-])cc2[nH]1  -5.4%
21. CCC(=O)Nc1ccc2nc3c(=O)[nH]c(=S)[nH]c3nc2c1  -5.4%
22. CC(=O)CCS(=O)(=O)c1ccc(NC(C)=O)cc1  -5.5%
23. Cc1ccc(S(=O)(=O)NNC(=O)c2ccoc2C)cc1  -5.8%
24. Nc1nonc1-n1nnc(C(=O)N/N=C/c2ccoc2)c1CSc1ccc(Cl)cc1  -6.9%
25. CCOC(=O)c1cnc2c(C)c(C)ccc2c1NCCN1CCOCC1  -7.3%
26. COc1cc(N(C)C)c([N+](=O)[O-])cc1C(=O)NC(C)CNc1ccc([N+](=O)[O-])cc1Cl (configuration not stated)  -7.4%
27. Cc1cccc(-n2ccc(=O)c(C(=O)Nc3ccc(S(=O)(=O)Nc4onc(C)c4C)cc3)n2)c1  -7.6%
28. S=C(NCc1ccccc1Cl)NC1CCCC1  -7.7%
29. O=C(COC(=O)c1cc(-c2cccs2)nn1-c1ccccc1)Nc1ccc(F)c([N+](=O)[O-])c1  -7.7%
30. COC(=O)C1CCN(CCCOc2ccc(CN3CCN(c4ccc([N+](=O)[O-])cc4)CC3)cc2)CC1  -8%
31. Cc1cccc(C)c1N1CCN(c2n[nH]c(N)n2)CC1  -8.3%
32. COc1ccc(C(=O)NCCNC(C)=O)cc1S(=O)(=O)NCc1ccc(Cl)cc1  -8.9%
33. CCOC(=O)c1cnc2c(Cl)cccc2c1NCCN1CCOCC1  -9.2%
34. Cn1c(=O)c2ncn(CC(=O)N/N=C/c3ccco3)c2n(C)c1=O  -9.9%
35. Cc1occc1C(=O)NNS(=O)(=O)c1ccc([N+](=O)[O-])cc1  -10.5%
36. CCCC(=O)NC(=S)Nc1ccccc1F  -10.5%
37. CC1(C)Nc2ccccc2C(=O)N1c1ccccc1  -11.8%

For `S=C(NCc1ccc(Cl)cc1Cl)NC1CCCCC1`, the inhibition was 68.1% (active).
For `Cc1occc1C(=O)NNS(=O)(=O)c1ccc(Cl)cc1`, the inhibition was 71.2% (active).
With `Cc1ccc(NC(=O)COC(=O)c2cc(-c3cccs3)nn2-c2ccccc2)cc1[N+](=O)[O-]` the inhibition was 74.9% (active).
In the case of `N#Cc1c(N2CCCC2)nc(N)c2c(N)nc(N3CCCC3)cc12`, the inhibition is reported as 65.7% (active).
With `CC12CCC(=O)N1c1ccccc1C(=O)N2c1ccccc1` (configuration not stated) the inhibition was 66.6% (active).
`Cc1noc(NS(=O)(=O)c2ccc(NC(=O)c3nn(-c4ccccc4)ccc3=O)cc2)c1C` was tested, and the inhibition was 53.3% (active).
With `CCc1nc2cc([N+](=O)[O-])c([N+](=O)[O-])cc2[nH]1` the inhibition was 54.4% (active).
`Nc1ccc2nc3c(=O)[nH]c(=S)[nH]c3nc2c1` was tested, and the inhibition was 58.3% (active).
In the case of `COC(=O)C1CCN(Cc2ccc(OCCCN3CCN(c4ccc([N+](=O)[O-])cc4)CC3)cc2)CC1`, the inhibition is reported as 78.6% (active).
With `CCOC(=O)c1cnc2c(Cl)c(Cl)ccc2c1NCCN1CCOCC1` the inhibition was 59.4% (active).
